B1: unnamed (peptide)
chain: KMSRSPPRPPSLKII

Each binder was assayed against AgAbp1 (assay: SPOT peptide array binding signal intensity (averaged, normalized) (arbitrary units (background-subtracted, floor 0; scale differs between SH3 domains)); higher = stronger binding of the SH3 domain to the peptide).
How it was run: (§1)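 Peptides were synthetic 15-mers on cellulose membranes, with every cysteine replaced by serine. They were incubated overnight at 4°C with GST-SH3 domains from four yeast species at 10 μg/ml in TBS-based blocking buffer. Binding signal, the replicate-averaged normalized and background-subtracted spot intensity, is in arbitrary units that differ between domains.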

| Binder | SPOT peptide array binding signal intensity |
| --- | --- |
| B1 | 329 |

What follows are binders tested against AgBbc1 in the same assay as above.
How it was run: as §1

| Binder | SPOT peptide array binding signal intensity |
| --- | --- |
| B1 | 145 |

What follows are binders tested against AgBem1-D1 in the same assay as above.
How it was run: as §1

| Binder | SPOT peptide array binding signal intensity |
| --- | --- |
| B1 | 707 |

These binders were tested against AgBzz1-D1 in the same assay as above.
How it was run: as §1

| Binder | SPOT peptide array binding signal intensity |
| --- | --- |
| B1 | 85.5 |

What follows are binders tested against AgBzz1-D2 in the same assay as above.
How it was run: as §1

| Binder | SPOT peptide array binding signal intensity |
| --- | --- |
| B1 | 35 |

These binders were tested against AgCyk3 in the same assay as above.
How it was run: as §1

| Binder | SPOT peptide array binding signal intensity |
| --- | --- |
| B1 | 4 |

Each binder was assayed against AgFus1 in the same assay as above.
How it was run: as §1

| Binder | SPOT peptide array binding signal intensity |
| --- | --- |
| B1 | 180 |

Each binder was assayed against AgHof1 in the same assay as above.
How it was run: as §1

| Binder | SPOT peptide array binding signal intensity |
| --- | --- |
| B1 | 17 |

What follows are binders tested against AgHse1 in the same assay as above.
How it was run: as §1

| Binder | SPOT peptide array binding signal intensity |
| --- | --- |
| B1 | 99 |

Each binder was assayed against AgLsb1 in the same assay as above.
How it was run: as §1

| Binder | SPOT peptide array binding signal intensity |
| --- | --- |
| B1 | 20 |

Each binder was assayed against AgLsb4 in the same assay as above.
How it was run: as §1

| Binder | SPOT peptide array binding signal intensity |
| --- | --- |
| B1 | ≤ 0 |

What follows are binders tested against AgMyo5 in the same assay as above.
How it was run: as §1

| Binder | SPOT peptide array binding signal intensity |
| --- | --- |
| B1 | 10.5 |

Each binder was assayed against AgNbp2 in the same assay as above.
How it was run: as §1

| Binder | SPOT peptide array binding signal intensity |
| --- | --- |
| B1 | 1350 |

The binders below were run against AgRvs167 in the same assay as above.
How it was run: as §1

| Binder | SPOT peptide array binding signal intensity |
| --- | --- |
| B1 | 4.5 |

The binders below were run against AgSho1 in the same assay as above.
How it was run: as §1

| Binder | SPOT peptide array binding signal intensity |
| --- | --- |
| B1 | 228 |

These binders were tested against AgSla1-D1-D2 in the same assay as above.
How it was run: as §1

| Binder | SPOT peptide array binding signal intensity |
| --- | --- |
| B1 | 25 |

The binders below were run against AgSla1-D3 in the same assay as above.
How it was run: as §1

| Binder | SPOT peptide array binding signal intensity |
| --- | --- |
| B1 | 9.25 |

These binders were tested against CaAbp1-D1 in the same assay as above.
How it was run: as §1

| Binder | SPOT peptide array binding signal intensity |
| --- | --- |
| B1 | 734 |

The binders below were run against CaAbp1-D2 in the same assay as above.
How it was run: as §1

| Binder | SPOT peptide array binding signal intensity |
| --- | --- |
| B1 | 1170 |

The binders below were run against CaBbc1 in the same assay as above.
How it was run: as §1

| Binder | SPOT peptide array binding signal intensity |
| --- | --- |
| B1 | 564 |

Each binder was assayed against CaBem1-D1 in the same assay as above.
How it was run: as §1

| Binder | SPOT peptide array binding signal intensity |
| --- | --- |
| B1 | 83 |

The binders below were run against CaBzz1-D1 in the same assay as above.
How it was run: as §1

| Binder | SPOT peptide array binding signal intensity |
| --- | --- |
| B1 | 1880 |

The binders below were run against CaBzz1-D2 in the same assay as above.
How it was run: as §1

| Binder | SPOT peptide array binding signal intensity |
| --- | --- |
| B1 | 466 |

These binders were tested against CaCyk3 in the same assay as above.
How it was run: as §1

| Binder | SPOT peptide array binding signal intensity |
| --- | --- |
| B1 | 36 |

The binders below were run against CaFus1 in the same assay as above.
How it was run: as §1

| Binder | SPOT peptide array binding signal intensity |
| --- | --- |
| B1 | 974 |

Each binder was assayed against CaHof1 in the same assay as above.
How it was run: as §1

| Binder | SPOT peptide array binding signal intensity |
| --- | --- |
| B1 | 0.5 |

What follows are binders tested against CaHse1 in the same assay as above.
How it was run: as §1

| Binder | SPOT peptide array binding signal intensity |
| --- | --- |
| B1 | 58.5 |

These binders were tested against CaLsb1 in the same assay as above.
How it was run: as §1

| Binder | SPOT peptide array binding signal intensity |
| --- | --- |
| B1 | 2.5 |

These binders were tested against CaLsb4 in the same assay as above.
How it was run: as §1

| Binder | SPOT peptide array binding signal intensity |
| --- | --- |
| B1 | 588 |

These binders were tested against CaMyo5 in the same assay as above.
How it was run: as §1

| Binder | SPOT peptide array binding signal intensity |
| --- | --- |
| B1 | 44.5 |

The binders below were run against CaNbp2 in the same assay as above.
How it was run: as §1

| Binder | SPOT peptide array binding signal intensity |
| --- | --- |
| B1 | 1320 |

What follows are binders tested against CaRvs167 in the same assay as above.
How it was run: as §1

| Binder | SPOT peptide array binding signal intensity |
| --- | --- |
| B1 | 68 |

These binders were tested against CaRvs167-3 in the same assay as above.
How it was run: as §1

| Binder | SPOT peptide array binding signal intensity |
| --- | --- |
| B1 | ≤ 0 |

What follows are binders tested against CaSho1 in the same assay as above.
How it was run: as §1

| Binder | SPOT peptide array binding signal intensity |
| --- | --- |
| B1 | 939 |

The binders below were run against CaSla1-D1-D2 in the same assay as above.
How it was run: as §1

| Binder | SPOT peptide array binding signal intensity |
| --- | --- |
| B1 | 337 |

Each binder was assayed against CaSla1-D3 in the same assay as above.
How it was run: as §1

| Binder | SPOT peptide array binding signal intensity |
| --- | --- |
| B1 | 258 |

The binders below were run against ScAbp1 in the same assay as above.
How it was run: as §1

| Binder | SPOT peptide array binding signal intensity |
| --- | --- |
| B1 | 178 |

Reference: the supplement of paper PMC4466140
